Experimental findings from PubChem BioAssay AID485317 (Broad Institute, 2010) are described below.

Where “and” joins values, the source holds several entries; their conditions need not be identical. Equal values may be shown once. Among all 290,000 compounds or so, about 11,000 (3.8%) were called active.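 Rule for the calls: active = mean replicate inhibition above about 79%, with every replicate also reaching it (limit read from the data); inconclusive = only one of the two criteria met; inactive = mean below limit and not every replicate reaching it.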 The entries come from a sample that favours actives as a whole.

The target of this experiment is FAD-linked sulfhydryl oxidase ALR (Homo sapiens) (UniProt P55789). The experiment is described as follows: inhibitors of human ALR sulfhydryl oxidase, primary screen, biochemical, H2O2 detection, HRP-luminol luminescence, single point (AID 485317). The conditions noted are these: purified ALR, DTT oxidation, hits give high values, concentration not given here.
Chain of FAD-linked sulfhydryl oxidase ALR (Homo sapiens) (P55789 whole entry, looked up): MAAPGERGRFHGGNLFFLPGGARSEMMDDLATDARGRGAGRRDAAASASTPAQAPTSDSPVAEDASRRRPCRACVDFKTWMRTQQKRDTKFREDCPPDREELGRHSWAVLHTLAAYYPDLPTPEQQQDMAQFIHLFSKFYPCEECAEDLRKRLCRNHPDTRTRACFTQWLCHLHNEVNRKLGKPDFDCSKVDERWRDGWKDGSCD
For the compound `CC1(C)O[C@@H]2[C@H](O1)[C@@H](CO)O[C@H]2n1c(N2CCCCC2)nc2c(N)ncnc21`, the inhibition (as a rule, the relative decrease from the control value, in per cent) was 1.47% (inactive).
`CCOc1ccc(C(=O)Nc2cc(Cl)ccc2-n2cncn2)cc1OC`: the inhibition was -4.75% (inactive).
Next, `O=C(CSc1nc2ccccc2c(=O)n1Cc1ccc(F)cc1)NCC1CCCO1` (stereo unspecified): -7.08% (inactive); `CCOc1ccc(-n2c(SCC(=O)Nc3cc(C(=O)O)ccc3Cl)nc3ccccc3c2=O)cc1`: -3.41% (inactive); `Cc1cc(=O)oc2cc(OCC3CC(c4ccccc4Cl)=NO3)ccc12` (stereo unspecified): 97.9% (active).
Turning to `O=C(CCNC(=O)c1ccc(Cl)cc1)NC1CCCc2ccccc21` (stereo unspecified), the inhibition was -6.93% (inactive).
Next, `Cc1cc(Nc2ccccc2)n(C(=O)c2ccc(N)cc2)n1`: 28.5% (inactive).
On to `CC1CN(C(=O)c2ccc([N+](=O)[O-])s2)CC(C)O1` (stereo unspecified), for which the inhibition is -91.3% (inactive).
Next, `COc1ccc(C2CC(c3cccs3)=NN2c2ccc(F)cc2)cc1OC` (stereo unspecified): -1.9% (inactive); `CCOc1cc2[nH]c(=S)n(Cc3ccc(C(=O)N4CCN(C)CC4)cc3)c(=O)c2cc1OCC`: -0.332% (inactive).
With `O=C1Nc2ccccc2/C1=C/c1ccnc2ccccc12`, the inhibition was -5.03% (inactive).
For the compound `Cc1cc(NC(=O)C(C)N2C(=O)c3ccccc3S2(=O)=O)no1` (stereo unspecified), the inhibition was 3.27% (inactive).
As for `CCN(CC(=O)Nc1ccc(OC)cc1)C(=O)CSCc1ccc(C)cc1`, the figure is -1.67% (inactive); as for `COc1cc(C(=S)N2CCOCC2)ccc1O`, -6.46% (inactive).
As for `C[C@H](CO)N1C[C@H](C)[C@H](CN(C)C(=O)Nc2ccc(C(F)(F)F)cc2)Oc2c(NC(=O)c3ccncc3)cccc2C1=O`, the figure is -1.8% (inactive); as for `CCC(C)c1ccc(NC(=O)COC(=O)C2CCCC2)cc1` (stereo unspecified), 0.804% (inactive); as for `CCCn1c(=S)[nH]c2ccc(C(F)(F)F)cc21`, 96.9% (active).
As for `COC(=O)c1ccc(C)c(NC(=O)Cn2c(C)csc2=O)c1`, the inhibition is -1.89% (inactive).
Turning to `O=C(NN1CCOCC1)c1cccc(F)c1`, the inhibition was -5.96% (inactive).
For the compound `O=C(COC(=O)c1cccnc1Cl)Nc1ccc(S(=O)(=O)N2CCOCC2)cc1`, the inhibition was -2.58% (inactive).
For the compound `COc1ccc(/C=N/NC(=O)c2ccncc2)cc1CN1CCCc2ccccc21`, the inhibition is 93.5% (active).
As for `Cc1ccc(S(=O)(=O)N2[C@@H](c3cccc4ccccc34)C(C(=O)O)=C[C@H]2C(C)(C)C)cc1`, the inhibition is 9.1% (inactive).
As for `CC1(C)O[C@@H]2[C@H](O1)[C@@H](COS(=O)(=O)O)O[C@H]2n1cnc2c(=O)[nH]cnc21`, the figure is -3.87% (inactive).
Next, `COc1ccc(NC(=O)CSc2ncnc3[nH]ncc23)cc1`: 98.6% (active); `NCCCCCC(=O)N/N=C/c1ccc2nccnc2c1`: 0.997% (inactive).
As for `Cc1ccccc1NC(=O)C(C)OC(=O)CCC(=O)N(CC(C)C)c1c(N)n(CC(C)C)c(=O)[nH]c1=O` (stereo unspecified), the figure is -8.82% (inactive).
`CCn1c(CSCc2c(Cl)cccc2Cl)n[nH]c1=S`: the inhibition was 67.9% (inactive).
`CCOc1ccccc1NC(=O)CCc1ccc(C)o1`: the inhibition is 99.7% (active).
As for `Cc1ccc([C@@H]2CC=C(C(=O)O)[C@H](c3cccc(Cl)c3)N2S(=O)(=O)c2ccc(C)cc2)cc1`, the figure is 4.58% (inactive); as for `CCN(CC)CCCSc1nc2ccccc2s1`, -9.41% (inactive); as for `CCOC(=O)N1CCN(C(=O)c2ccccc2SCC(=O)NCC2CCCCC2)CC1`, -0.603% (inactive).
Next, `COc1cc(C(=O)NC2CCN(C)CC2)ccc1Nc1ncc2c(n1)N(C1CCC(O)CC1)CCC(=O)N2C` (stereo unspecified): -1.63% (inactive); `Cc1ccc(O)c(CNc2nc3ccccc3n2C)c1`: 90.7% (active); `O=C(Cn1cnc2ccccc2c1=O)NNC(=O)c1ccccc1F`: 29.2% (inactive).
For `CN1C(=O)/C(=C/c2ccco2)SC1=Nc1cccc(C(=O)O)c1`, the inhibition was 1.79% (inactive).
With `O=C(NNC1CC(=O)N(c2cccc(Cl)c2)C1=O)c1cccnc1` (stereo unspecified), the inhibition was 11.7% (inactive).
Turning to `Nc1ccc(-c2nnc(-c3ccccc3)o2)cc1`, the inhibition was 36.1% (inactive).
With `O=C(Nc1ccn(Cc2ccccc2F)n1)c1ccc(COc2ccc(Cl)cc2Cl)o1`, the inhibition is -9.12% (inactive).
As for `CCn1c(NC(=O)c2ccccc2)c(-c2cccs2)c(=O)c2ccccc21`, the figure is -3.02% (inactive); as for `CCn1c(SCC(=O)Nc2cc(C)c(Cl)cc2OC)nnc1-c1ccco1`, 98.5% (active).
`C=CCn1c(SCC(=O)NC(=O)Cc2ccccc2)nc2ccccc2c1=O`: the inhibition was -2.51% (inactive).
Turning to `CCn1c(SCC(=O)Nc2ccc(OC)c(OC)c2)nnc1-c1c[nH]c2ccccc12`, the inhibition was -15.3% (inactive).
As for `CC(C)(C)c1ccc(Oc2ccc(N)cc2)cc1`, the figure is 98.6% (active); as for `C=CCn1c(P(C)(=O)O)nc2ccccc21`, -17.7% (inactive) and -5.83% (inactive).
On to `CCN(CC)C(=O)CSC(Nc1cccc(F)c1)=C(C#N)C#N`, for which the inhibition was 98.8% (active).
As for `Cc1ccc(CNC(=O)c2ccc3c(c2)S(=O)(=O)c2ccccc2C3=O)cc1`, the figure is -10.2% (inactive).
On to `NC(=O)C1CCN(C(=O)c2ccc3c(=O)n(Cc4cccc(Br)c4)c(=S)[nH]c3c2)CC1`, for which the inhibition is 1.47% (inactive).
Consider `Cc1ccc(S(=O)(=O)Nc2nc(C)cc(N/N=C/c3ccc(O)cc3)n2)cc1`, for which the inhibition is 98.5% (active).
As for `Cc1noc(C)c1S(=O)(=O)N(C)C[C@H]1Oc2ccc(NC(=O)C3CCCCC3)cc2C(=O)N([C@H](C)CO)C[C@@H]1C`, the figure is 0.231% (inactive); as for `Cc1ccccc1-c1n[nH]c(=S)n1C`, 93.4% (active).
As for `CCOC(=O)CSC1=C(C#N)C(c2sccc2C)CC(=O)N1` (stereo unspecified), the figure is 2.21% (inactive); as for `COC(=O)[C@@]12CCCN1[C@H](c1ccc(-c3ccc(F)cc3)c(OC)c1)[C@H]1C(=O)N(C)C(=O)[C@H]12`, -0.553% (inactive); as for `O=C(OCCOCn1cc(Br)c(=O)[nH]c1=O)c1ccccc1`, 18.4% (inactive).
For `Cc1cc(C)cc(NC(=O)C2CCCN2S(=O)(=O)c2cccc3cccnc23)c1` (stereo unspecified), the inhibition is -0.666% (inactive).
On to `COCCN(Cc1ccccc1)C(=O)Cc1ccc(S(=O)(=O)N2CCOCC2)s1`, for which the inhibition was 2.09% (inactive).
Take `NS(=O)(=O)c1ccc(NC(=S)NNC(=O)c2cccs2)cc1`: the inhibition is 96.9% (active).
Next, `O=C(COC(=O)c1cccc(Cl)c1)NC(=O)NCc1ccccc1`: -1.07% (inactive).
As for `O=C1COc2ccc(C(=O)CSc3ccc(Br)cc3)cc2N1`, the figure is -4.57% (inactive); as for `O=C(Nc1ccccc1C(=O)O)c1ccc(N2C(=O)C3CC=CCC3C2=O)cc1` (stereo unspecified), 2.58% (inactive).
As for `C[C@@H]1CN([C@@H](C)CO)C(=O)c2cccc(NS(=O)(=O)c3ccc(F)cc3)c2O[C@H]1CN(C)C(=O)NC1CCCCC1`, the figure is -2.04% (inactive); as for `Cc1cc(NC(=O)COC(=O)/C=C/c2ccc(C)o2)no1`, -2.34% (inactive); as for `O=c1cc(CCl)nc2scc(-c3ccccc3)n12`, 60.8% (inactive).
With `O=C(NCCCc1ccccc1)C1CCC(=O)N(CCc2ccc(Cl)cc2)C1` (stereo unspecified), the inhibition is 0.977% (inactive).
As for `CCOc1cccc(/C=N/N2C(=O)CSC2=S)c1O`, the figure is 92.9% (active).
As to `COc1ccc(NS(=O)(=O)c2ccc(F)cc2F)cn1`, the inhibition was -5.33% (inactive).
As for `Cc1cc(C)c(C#N)c(SCC(=O)Nc2ccccc2)n1`, the figure is -3.28% (inactive); as for `CCOC(=O)[C@H]1[C@H]2COc3cc(OC)ccc3[C@@H]2N2C(=O)CN(Cc3ccc(Cl)cc3)C(=O)[C@@]12C`, -2.14% (inactive); as for `COCCNC(=O)CN1C(=O)CSc2ncccc21`, 95.3% (active).
`O=C(COC(=O)c1ccc(Br)o1)NC12CC3CC(CC(C3)C1)C2`: the inhibition is -1.81% (inactive).
In the case of `CCCC(=O)NC(C)C(c1cccs1)N1CCN(c2ccccc2)CC1` (stereo unspecified), the inhibition is 97.6% (active).
In the case of `CN(C)C(=O)COC(=O)c1cccc(S(=O)(=O)N2CC3(C)CC2CC(C)(C)C3)c1` (stereo unspecified), the inhibition is -0.802% (inactive).
Take `CSCCC1NC(=O)N(CC(=O)Nc2cccc(S(=O)(=O)N3CCCCCC3)c2)C1=O` (stereo unspecified): the inhibition is 9.93% (inactive).
Consider `CC(C)/C=N/NC(=O)c1cc(Br)ccc1O`, for which the inhibition is 44.3% (inactive).
As to `CCN(CC)c1ccc(NC(=O)CN2CCN(c3ccccn3)CC2)cc1`, the inhibition was 99.3% (active).
On to `C[C@@H]1NC(=O)[C@@]2(C)[C@@H](c3ccccc3)[C@H]3COc4ccccc4[C@@H]3N2C1=O`, for which the inhibition is 0.598% (inactive).
As for `O=C(O)c1ccccc1C(=O)Nc1ccccc1[N+](=O)[O-]`, the figure is -2.15% (inactive); as for `COc1ccc(NC(=O)C2CCCN(S(=O)(=O)c3cccc4cccnc34)C2)cc1OC` (stereo unspecified), -28.5% (inactive).
As for `Fc1ccccc1-c1cc2cc3c(cc2cn1)OCO3`, the figure is 0.64% (inactive); as for `O=C(c1ccc(S(=O)(=O)NCc2ccco2)cc1)N1CCN(c2ccccc2)CC1`, 33.8% (inactive).
Turning to `CCN(CC)c1ccc2oc(=O)c(C)nc2c1`, the inhibition was 96.5% (active).
Take `Cc1ccccc1CSCC(=O)NC(=O)NC(C)(C)C`: the inhibition was -23.2% (inactive).
On to `COc1cc(OC)c(C(=O)Nc2ccccc2-c2ccccc2)cc1OC`, for which the inhibition is -1.64% (inactive).
Next, `COc1cc(OC)c(C(=O)Nc2ccc(N(C)C)cc2)cc1OC`: 99.6% (active).
Take `COc1ccc(Cl)cc1C(=O)Nc1ccc(N(C)C(C)=O)cc1`: the inhibition is -1.72% (inactive).
In the case of `Cc1ccccc1SCC(=O)OCC(=O)N1CC(=O)Nc2ccccc21`, the inhibition was -7.18% (inactive).
Next, `Cc1ccc(-n2ncc3c(=O)[nH]cnc32)c(C)c1`: -6.83% (inactive); `COC(=O)CSc1ncnc2c1cnn2-c1ccc(C)cc1C`: 96.9% (active).
On to `COc1ccc(-n2ncc3c(SCC(=O)NNC(C)=O)ncnc32)cc1`, for which the inhibition is -1.15% (inactive).
As for `COc1cc(OC)cc(C(=O)N[C@H](C(=O)NNC(=O)c2ccc(Br)cc2)C(C)C)c1`, the figure is -9.81% (inactive).
Next, `CC(=O)Nc1ccc(S(=O)(=O)NCCC(=O)N2CCN(c3ccccc3Cl)CC2)cc1`: 0.296% (inactive); `COc1cccc(OC)c1C(=O)Nc1ccc(N2CCCCC2)cc1`: 86% (active).
With `CC(C)Oc1ccc(C(=O)NCC(=O)Nc2ccc3c(c2)CCC3)cc1`, the inhibition was 1.47% (inactive).
Regarding `N#Cc1c(-c2ccc(F)cc2)nc(-c2ccccc2)[nH]c1=O`, the inhibition is 47.4% (inactive).
Next, `CN(Cc1ccccc1)C(=O)CCc1ccccc1`: 26.4% (inactive); `CCN(CC)c1ccc(C2C3CCCCC3(O)CCN2CC(=O)Nc2ccccc2)cc1` (stereo unspecified): 97.5% (active); `CCn1c(CNS(=O)(=O)c2ccc(Cl)cc2)n[nH]c1=S`: 21.4% (inactive).
